KB-V1 MDR tox: qHTS assay for MDR1-selective chemotherapeutics: Primary screen using the drug-selected MDR subline cells KB-V1; KB-V1 MDR cells viability, CellTiter-Glo, 72 h; Potency, µM (doses to about 46.1 µM), most hits filed as cytotoxic; 400,000 compounds, 3.4% hits; also: potency is read from the fitted curve at half-maximal effect; % is scaled to controls: 0 for no effect and ±100 for the full control effect; nearly all actives have a fitted effect of over 60% in size
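KB-V1 cells (P-gp-expressing MDR subline of KB-3-1) in phenol-red-free DMEM with 10% FBS were exposed to library compounds over a concentration series for 72 h at 37 degrees C. Viability read by CellTiter-Glo luminescence; concentration-effect curves fitted after normalization.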
D3 antag: qHTS of D3 Dopamine Receptor Antagonist: qHTS; max response, negative = inhibition, %; 360,000 compounds, 2.5% hits; D3R cells, DiscoveRx beta-arrestin luminescence, antagonist mode; hits give low values; in the data active = max response below about -50%; inconclusive = no clear call, values can overlap the other calls; also: % is scaled to controls: 0 for no effect and ±100 for the full control effect
Target sequence (P35462 whole entry, looked up): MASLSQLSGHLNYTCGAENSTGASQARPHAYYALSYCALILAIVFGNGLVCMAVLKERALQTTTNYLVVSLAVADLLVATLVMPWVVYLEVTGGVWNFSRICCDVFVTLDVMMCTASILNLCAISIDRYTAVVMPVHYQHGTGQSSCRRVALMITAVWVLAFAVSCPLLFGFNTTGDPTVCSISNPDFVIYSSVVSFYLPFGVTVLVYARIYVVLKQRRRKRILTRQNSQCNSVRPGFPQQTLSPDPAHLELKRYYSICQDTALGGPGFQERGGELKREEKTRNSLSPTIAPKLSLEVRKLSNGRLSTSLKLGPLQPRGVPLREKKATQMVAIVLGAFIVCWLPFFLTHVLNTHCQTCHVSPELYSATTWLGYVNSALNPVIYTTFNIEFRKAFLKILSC
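Cells expressing the human receptor were seeded at 1500 cells/well, incubated overnight at 37 degrees C in 5% CO2, then exposed to library compounds with dopamine controls for 90 minutes at 37 degrees C before luminescent detection.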
KB-3-1 cytotox: qHTS assay for MDR1-selective chemotherapeutics: Primary screen using the parental adenocarcinoma cell KB-3-1 | KB-3-1 viability, CellTiter-Glo ATP luminescence, 72 h | Potency, µM (highest dose often 46.1 µM), actives largely listed as cytotoxic | 400,000 compounds, 1.4% hits | AID 1347075, 2019; also: potency is read from the fitted curve at half-maximal effect; % is scaled to controls: 0 for no effect and ±100 for the full control effect; nearly all actives have a fitted effect of over 60% in size
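Cells are dispensed, compounds pinned in, plates held at 37 °C for 72 h, then CellTiter-Glo is added and luminescence read after 10 minutes. Cell line: parental KB-3-1 in phenol-red-free DMEM, 10% FBS.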
MCF10A rereplic: A quantitative high throughput screen for small molecules that induce DNA re-replication in MCF 10a normal breast cells. MCF 10A DNA re-replication, Hoechst nuclear intensity, 48 h. Potency, µM (top dose mostly 46.1 µM), without a hit: top-dose activity, positive = re-replication, hits mostly activators. 350,000 compounds, 2.9% hits; also: potency is read from the fitted curve at half-maximal effect; % of control where 0% means no effect; nearly all actives have a fitted effect of over 50% in size
SW480 rerep: A quantitative high throughput screen for small molecules that induce DNA re-replication in SW480 colon adenocarcinoma cells | SW480 DNA re-replication, Hoechst DNA content imaging, 48 h | Potency, µM (top dose mostly 46.1 µM), inactives show at the highest dose re-replication activation, most hits filed as activators | AID 624297, 2012 | 340,000 compounds, 1.8% hits; also: potency is read from the fitted curve at half-maximal effect; % of control where 0% means no effect; nearly all actives have a fitted effect of over 55% in size
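Cells (250 per well) received 23 nL compound or DMSO by pin tool and were kept 48 hr at 37 C, 5% CO2. Nuclei were then stained with Hoechst for 40 min and scanned for DNA content.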
D3 ag: qHTS of D3 Dopamine Receptor Agonist: qHTS. D(3) dopamine receptor (Homo sapiens), P35462. D3R DiscoveRx beta-arrestin cells, luminescence, 90 min. max activation, %. 410,000 compounds, 0.58% hits. AID 652048, 2013; in the data active = max activation above about 30%; also: 0% is about no effect
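Agonist-mode cell screen: cells plated at 1500/well and incubated overnight at 37 °C, then exposed to library compounds for 90 min at 37 °C. Detection reagent was added for 30–60 min at room temperature, and luminescence was read.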
Numbers without * were called inactive; i = inactive; ? = inconclusive; / = no result shown. Only some compounds are listed: those with a hit (about 8.9% of all), similar ones and a draw of the others. Unless noted, calls follow the shape of the dose curve; as a rule, active = well fitted curve in the direction sought with a large enough effect; inconclusive = small, poorly fitted or top-dose-only effect, or another doubt; inactive = no such curve, though single readings can be large; an effect the other way counts as inactive or inconclusive.

SMILES | KB-V1 MDR tox | D3 antag | KB-3-1 cytotox | MCF10A rereplic | SW480 rerep | D3 ag
COc1ccc(-n2c(=O)c3c(c4cc(OC)ccc4n3C)n(Cc3c(F)cccc3Cl)c2=O)cc1 | i | / | i | / | / | -17.5
C/C=C(/C)C(=O)OC1c2c(ccc3ccc(=O)oc23)OC(C)(C)C1OC(C)=O (stereo not drawn) | i | 7.3 | i | -11.1% | -3.4% | 0.4
Cc1nc(C(F)(F)F)c(C(=O)N/N=C(\N)c2ccccn2)s1 | ? | -51.9* | ? | ? | 7.31µM* | -3.9
O=C(CN1CCC(n2nnc3ccccc32)CC1)NCc1cccs1 | 23.1µM* | ? | i | 9.8% | 1.5% | -5.8
CCN1CCN(C(=O)C2c3cc(OC)c(OC)cc3C(=O)N3CCc4ccccc4C23)CC1 (stereo not drawn) | i | -3.8 | i | 0.8% | 0.8% | -9.5
O=C(NCC1CCN(Cc2cccc(Cl)c2)CC1)Nc1cc(Cl)ccc1Cl | ? | / | ? | / | / | -26.9
O=C(c1ccc(Cl)c(S(=O)(=O)N2CCCC2)c1)N1CCN(c2ccc(F)cc2)CC1 | 5.8µM* | -5.2 | ? | ? | -3.2% | -1.0
CCn1c(SCC(N)=O)nnc1-c1cc2c(C)nn(-c3ccccc3)c2s1 | 13µM* | -4.6 | i | 3.2% | -7.1% | -4.9
C=CCOc1cccc(/C=C2\C(=O)N(Cc3ccc(C)cc3)C(C)=C2C(=O)OC)c1 | i | ? | ? | 16.4µM* | ? | -7.5
COC(=O)c1ccc2c(=O)n(CCCCCC(=O)NCc3ccc(OC)cc3)c(=O)[nH]c2c1 | i | / | i | / | / | -5.9
C/C(=N\NC(N)=S)c1ccc(-n2ccnc2)cc1 | i | ? | i | 1.3% | 1.3% | -9.6
CC(Oc1ccc(Cl)cc1Cl)C(=O)NC1=NN(c2ccccc2)C(=O)C1 (stereo not drawn) | i | 10.7 | i | 18.4µM* | -3.3% | 3.3
CC(=O)Oc1ccc(C(=O)Nc2ccc3c(c2)OCCO3)cc1 | ? | -15.4 | ? | ? | 1.2% | -3.1
Cc1[nH]c(C)c(S(=O)(=O)Nc2cccc(Cl)c2C)c1C(=O)N1CCCC1 | i | -65.1* | i | -1.3% | -26.5% | -2.9
COc1ccc(S(=O)(=O)NCc2ccccn2)cc1NC(=O)c1ccc(C)cc1 | ? | ? | 9.2µM* | ? | 2.5% | -16.3
COc1ccccc1NC(=O)CN1C(=O)C2(SCC(=O)N2c2ccc(F)c(F)c2)c2ccccc21 (stereo not drawn) | i | / | ? | / | / | -6.1
COc1cccc2c1cc1c(=O)n(CC(=O)N3CCN(c4cccc(C)c4C)CC3)nc(C)n12 | i | 0.6 | i | -9.9% | -11.1% | 70.8*
Cc1ccc2nc(NCc3ccccc3Cl)c3nnnn3c2c1 | i | / | i | / | / | 5.6
COc1cc(NC(=O)c2ccc(C)cc2C)ccc1NC(=O)c1cc2ccccc2o1 | i | -2.0 | ? | 9.2µM* | ? | 4.2
COc1ccc2nc(SCc3ccccc3C)nc(C)c2c1 | 14.6µM* | ? | i | 0.0% | 11.4% | -1.8
Cc1c(C)n(C)c2ccc(C(=O)NCCCN3CCCCC3)cc12 | ? | 2.1 | i | 5.4% | -14.5% | -2.2
CC1(CCc2ccccc2)NC(=O)N(CC(=O)Nc2ccc(S(N)(=O)=O)cc2)C1=O (stereo not drawn) | i | 6.9 | i | 7.5% | -3.3% | 7.6
COC(=O)N/N=C/c1cc(Br)ccc1O | ? | 8.1 | i | 6.6% | -2.7% | 15.7
CC(C)(C#N)NC(=O)C1CCCN1S(=O)(=O)c1ccc2ccccc2c1 (stereo not drawn) | ? | -1.7 | ? | ? | 23.1µM* | -4.3
COc1ccc(C2C(C(=O)NCCN(C)C)c3cc(OC)c(OC)cc3C(=O)N2C)cc1OC (stereo not drawn) | i | -22.8 | i | 14.3% | -6.9% | -6.4
SMILES | KB-V1 MDR tox | D3 antag | KB-3-1 cytotox | MCF10A rereplic | SW480 rerep | D3 ag
O=C(NCCCN1CCN(c2ccccc2F)CC1)c1ccc2nc(CCc3ccccc3)oc2c1 | / | / | / | / | / | 8.5
CCC(C)Sc1cc(-c2nc3ccc(C)cn3c2NCc2ccccc2)ccc1OC (stereo not drawn) | ? | -16.8 | ? | ? | ? | 0.1
COc1cc2c(cc1OC)C(c1cccc(C)c1)CC(=O)N2 (stereo not drawn) | i | -10.7 | i | -6.0% | 4.11µM* | -3.3
CCn1c(SCC(=O)N2CCCC2)nc2ccccc2c1=O | 6.51µM* | -6.0 | i | -1.0% | -0.8% | 25.9
Cc1cc[n+](C2CCCCC2)c2ccccc12 | i | / | i | / | / | /
CC(C)CNC(=O)c1cccc(NC(=O)Cc2ccc(Cl)cc2)c1 | 5.8µM* | 33.2 | ? | -72.4% | -126.8% | -2.6
Cc1noc(/C=C/c2ccccc2F)c1S(=O)(=O)N1CCC(C(=O)Nc2ccc(C#N)cc2)CC1 | / | / | / | / | / | 3.1
CCCc1cc(-c2nc(-c3ccc(Cl)cc3)cs2)ccn1 | 16.4µM* | 8.0 | i | ? | -5.4% | -4.4
CCOc1ccccc1CN1CCNC(=O)C1CC(=O)NCc1nc(C)cs1 (stereo not drawn) | i | -3.1 | i | -3.8% | -5.2% | -5.6
O=c1nc2ccccc2c2n1CC(CN1CCN(c3ccc(F)cc3)CC1)N2 (stereo not drawn) | i | -21.3 | i | 0.9% | -7.6% | -14.1
O=C(CSc1nnc(-c2ccc3c(c2)OCO3)o1)Nc1ncc(Cl)cc1Cl | ? | 12.5 | i | 13µM* | ? | 3.5
COc1ccc2nc(Nc3nc(C)c(C(C)=O)s3)sc2c1 | 18.4µM* | -22.3 | i | ? | 16.4µM* | -1.2
COc1ccccc1CCc1nnc(CCC(=O)NCCC2CCCCO2)o1 (stereo not drawn) | i | -6.2 | i | / | / | -4.5
Nc1nc2c(nnn2Cc2ccc(Cl)c(Cl)c2)c(=O)[nH]1 | / | 6.8 | / | 6.4% | -7.7% | -11.0
Cc1cc(C)cc(N(CC(=O)N2CCOCC2)S(=O)(=O)c2ccccc2)c1 | ? | 2.1 | i | -11.7% | -4.2% | 2.5

Screening results from PubChem.
